8 compounds from the supplement of paper PMC9262897, “Low-cost anti-mycobacterial drug discovery using engineered E. coli” (Nature Communications, 2022) can be followed below.

Structures can show the parent of a compound that is named as a salt. ± gives the standard deviation of the averaged measurements.

The subject of the assay is E. coli TESEC Mtb Alr. As to the kind of experiment: growth (OD600 after 10 h); higher = more growth (less inhibition). The conditions noted are these: compound 0.1 mM. The procedure:
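TESEC Mtb Alr E. coli, or the Alr+ wild-type control, in 384-well plates with Prestwick library compounds at 0.1 mM and 1% DMSO, across arabinose induction levels of 1E3 to 1E7 nM. Growth is read as OD600 after 10 h at 37 °C in triplicate biological replicates.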

[1] abbreviates: arabinose 1000 nM, raw OD600 reference: median of DMSO wells 0.294, cell-free background 0.041.
Setting [2] is: arabinose 10000 nM, raw OD600 reference: median of DMSO wells 0.264, cell-free background 0.041.
Setting [3] is: arabinose 100000 nM, raw OD600 reference: median of DMSO wells 0.201, cell-free background 0.041.
[4] abbreviates: arabinose 1000000 nM, raw OD600 reference: median of DMSO wells 0.193, cell-free background 0.041.
Setting [5] is: arabinose 10000000 nM, raw OD600 reference: median of DMSO wells 0.146, cell-free background 0.041.

Turning to `COc1ccc2[nH]c([S+]([O-])Cc3ncc(C)c(OC)c3C)nc2n1` (stereo not given) [Tenatoprazole], the growth was 0.192 ± 0.0066 under setting [1]; 0.227 ± 0.012 under setting [2]; 0.128 ± 0.0093 under setting [3]; 0.0829 ± 0.0019 under setting [4]; 0.134 ± 0.0048 under setting [5].

On to `CNCCC(Oc1ccc(C(F)(F)F)cc1)c1ccccc1` (stereo not given) [Fluoxetine hydrochloride], for which the growth was 0.0669 ± 0.0012 under setting [1]; 0.133 ± 0.0068 under setting [2]; 0.0693 ± 0.0015 under setting [3]; 0.0486 ± 0.00026 under setting [4]; 0.05543 ± 0.00047 under setting [5].

Consider `CCCCCN(C)CCC(O)(P(=O)(O)O)P(=O)(O)O` [Ibandronate sodium], for which the growth by setting is: under setting [1], 0.287 ± 0.01; under setting [2], 0.25 ± 0.0058; under setting [3], 0.196 ± 0.011; under setting [4], 0.182 ± 0.0036; under setting [5], 0.131 ± 0.0067.

Turning to `Nc1nc2c(ncn2COCCO)c(=O)[nH]1` [Acyclovir], the growth runs as follows: under setting [1], 0.287 ± 0.021; under setting [2], 0.2708 ± 0.0022; under setting [3], 0.239 ± 0.019; under setting [4], 0.196 ± 0.014; under setting [5], 0.139 ± 0.0044.

Turning to `C#C[C@]1(O)CC[C@H]2[C@@H]3[C@H](C)CC4=C(CCC(=O)C4)[C@H]3CC[C@@]21C` [Tibolone], the growth runs as follows: under setting [1], 0.162 ± 0.017; under setting [2], 0.155 ± 0.031; under setting [3], 0.15 ± 0.021; under setting [4], 0.0695 ± 0.00095; under setting [5], 0.148 ± 0.0066.

Turning to `O=C(OCC(O)CO)c1ccccc1Nc1ccnc2cc(Cl)ccc12` (stereo not given) [Glafenine hydrochloride], the growth by setting is: under setting [1], 0.146 ± 0.006; under setting [2], 0.164 ± 0.017; under setting [3], 0.187 ± 0.026; under setting [4], 0.102 ± 0.0023; under setting [5], 0.144 ± 0.0045.

`CCN(CC)C(=S)SSC(=S)N(CC)CC` [Disulfiram] registered a growth under setting [1] of 0.197 ± 0.027; a growth under setting [2] of 0.115 ± 0.0063; a growth under setting [3] of 0.161 ± 0.014; a growth under setting [4] of 0.0709 ± 0.0023; a growth under setting [5] of 0.06003 ± 0.00047.

For the compound `CC1(C)OC(=O)NC1=O` [Dimethadione], the growth is 0.295 ± 0.016 under setting [1]; 0.2697 ± 0.0012 under setting [2]; 0.191 ± 0.017 under setting [3]; 0.184 ± 0.0086 under setting [4]; 0.139 ± 0.0053 under setting [5].
